Screens (PubChem BioAssay)
Bead autofluor: compound fluorescence in toxin protease inhibitor counterscreen; compound autofluorescence counterscreen, microsphere flow cytometry; hits give high values; fluorescence intensity (concentration not given with the values); hit rate 3.1% among 360,000; AID 624483; in the data active = fluorescence intensity above about 16000; inconclusive = no clear call, values can overlap the other calls
Anthrax LF inh2: anthrax lethal factor protease inhibition; multiplex microsphere protease cleavage assay, LF; inhibition, % at 10 µM; P15917; hit rate 0.12% among 360,000; note: plate controls were buffer without enzyme for full effect and enzyme alone for no effect
BoNT-A LC inh2: BoNT A light chain protease inhibition | multiplex microsphere protease substrate cleavage, flow cytometry | inhibition, % at 10 µM | hit rate 0.17% among 360,000 | AID 588499; note: plate controls were buffer without enzyme for full effect and enzyme alone for no effect
BoNT-F LC inh: BoNT F light chain protease inhibition | Multiplex microsphere protease cleavage assay, flow cytometry | inhibition, % at 10 µM | hit rate 0.22% among 360,000 | AID 588497; in the data active = inhibition above about 35%, passing the limit was not always enough; inconclusive = no clear call, values can overlap the other calls; note: plate controls were buffer without enzyme for full effect and enzyme alone for no effect
FBA Mtb inh: inhibits M. tuberculosis FBA enzyme; P9WQA3; purified M. tuberculosis FBA, fluorescence read-out; inhibition, % at 1 µM; hit rate 2.3% among 360,000; in the data active = inhibition above about 27%;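 note: 0% = vehicle and 100% = reference inhibitor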
Target sequence (P9WQA3 whole entry, looked up): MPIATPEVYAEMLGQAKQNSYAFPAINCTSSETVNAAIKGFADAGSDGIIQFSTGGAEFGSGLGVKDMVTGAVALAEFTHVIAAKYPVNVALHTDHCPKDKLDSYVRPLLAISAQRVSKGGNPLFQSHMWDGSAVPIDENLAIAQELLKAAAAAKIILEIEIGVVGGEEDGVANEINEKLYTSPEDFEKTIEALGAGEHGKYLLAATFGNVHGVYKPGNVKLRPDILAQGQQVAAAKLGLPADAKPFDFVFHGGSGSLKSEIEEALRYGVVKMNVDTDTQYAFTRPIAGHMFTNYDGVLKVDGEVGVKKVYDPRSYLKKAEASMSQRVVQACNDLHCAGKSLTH
GDH-TPI inh: inhibits GDH-TPI coupling enzymes, artifact for Mtb FBA screen; GDH-TPI coupled enzyme counterscreen, NADH absorbance; inhibition, % at 4.8 µM; hit rate 1.2% among 360,000; AID 588335; in the data active = inhibition above about 30%;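 note: 0% = DMSO wells and 100% = wells lacking the enzyme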
* marks the source's active call; other numbers are inactive results; ? = inconclusive; . = no result given; + = active, no number. Hits are enriched below; roughly 6.7% of the tested compounds scored in any of these assays. Cut-off read from the data, not from the text of the source, unless noted: active = inhibition above about 30%; inconclusive = no clear call, values can overlap the other calls; inactive = below that.

SMILES	Bead autofluor	Anthrax LF inh2	BoNT-A LC inh2	BoNT-F LC inh	FBA Mtb inh	GDH-TPI inh
O=C(COC(=O)CCC(=O)c1cccs1)NC(=O)c1ccc(OC(F)F)cc1	3996	-2.9	0.3	-3.9	-0.9	6.2
c1csc(-c2ncc3ccccn23)c1	3405	15.2	14.0	20.6	3.4	7.1
COc1cc(C(c2c(C)[nH][nH]c2=O)c2c(C)[nH][nH]c2=O)ccc1OCc1ccc([N+](=O)[O-])cc1	21766*	0.8	2.9	-1.3	-0.1	5.3
Cc1nn(-c2cccc(C(F)(F)F)c2)c(Cl)c1/C=N/n1cnnc1	2867	-1.0	-0.6	-2.8	-3.4	-11.2
CC(=O)NC(c1ccc(F)c(F)c1)c1nc(-c2cccc(C(C)C)c2)cs1 (stereo not drawn)	2954	-3.1	0.2	-3.6	0.3	12.4
C=CCNC(=O)CCCCCNS(=O)(=O)c1ccc(OC)cc1	23119*	1.9	1.6	-0.8	1.4	-1.9
Cc1cc(C)n(-c2nc3c(c(=O)[nH]c(=O)n3C)n2Cc2cccc(Br)c2)n1	4282	0.3	-0.2	-0.8	7.8	0.0
Cc1nc(N)c(C#N)c(-c2cccnc2)c1-c1ccccc1	3473	-22.8	1.2	7.3	4.5	8.8
O=c1c(-c2nc3ccccc3s2)cccn1Cc1ccccc1	22734*	5.6	?	1.1	194.3*	20.7
COc1ccc(-c2csc(-c3cc4ccccc4oc3=N)n2)cc1	2740	16.1	39.4*	3.7	7.5	6.2
FC(F)(F)c1cnc(N/N=C/c2ccncc2)c(Cl)c1	5009	0.5	-0.3	-4.5	-0.4	56.8*
O=C(C1CCCN(Cc2ccccc2F)C1)N1CCCC1 (stereo not drawn)	3738	-7.6	?	?	1.1	-8.4
COc1cc(C=NNC(=O)C(=O)Nc2cccc(Cl)c2)cc(OC)c1O	3946	-1.7	-0.4	-0.3	-3.9	38.9*
COc1cc(OC)c2cc(C(=O)N/N=C/c3ccccc3O)[nH]c2c1	3760	-8.1	2.7	8.1	6.6	14.5
Cc1nn(-c2ccccc2)c2c1C(c1ccc([N+](=O)[O-])cc1)C(C#N)=C(N)O2 (stereo not drawn)	3652	2.6	-1.8	1.2	1.1	9.0
CCOc1ccc2[nH]c(C(=O)N/N=C/c3ccccc3OC)cc2c1	2845	7.0	0.6	9.6	6.5	22.4
C=C1C(C(=O)N2CCN(C)CC2)C1C(=O)N1CCN(C)CC1 (stereo not drawn)	10980	-1.0	-2.5	-9.6	-0.1	7.5
c1ccc2c(c1)ccc1ccccc12	5652	-4.8	0.2	-3.0	4.6	8.8
Cc1ccc(-n2ncc3c(=O)n(CC#N)cnc32)cc1	20625*	-0.7	-0.3	-1.9	1.3	-10.6
Cc1cccc(C)c1-n1c(C)nn(CCOc2ccccc2)c1=O	4090	-10.0	-2.5	-18.3	1.9	2.5
Cc1cc(C)nc(NC2=NCC(=O)N2c2ccc(F)c(Cl)c2)n1	2964	-7.6	-0.3	-4.3	2.2	0.3
O=C(/C=C/C=C/c1ccc2c(c1)OCO2)N1CCCCC1	4903	3.3	0.7	-2.4	1.8	41.2*
COc1ccc(/C=N/NC(=O)c2ccncc2)cc1CN1CCN(c2ccc(F)cc2)CC1	3402	-3.6	-0.7	0.9	-4.1	19.5
O=C(Nc1nc2cc3c(cc2s1)OCCO3)c1cccc(N2C(=O)CCC2=O)c1	6357	-6.6	0.0	3.1	4.2	31.2*
Cc1ccc2nc(-c3ccc(O)c(O)c3)cn2c1	3436	16.5	-1.9	?	1.2	9.2
SMILES	Bead autofluor	Anthrax LF inh2	BoNT-A LC inh2	BoNT-F LC inh	FBA Mtb inh	GDH-TPI inh
COc1ccccc1NC(=O)c1cnc2n(c1=O)CCS2	3456	1.5	0.2	28.8	-3.5	37.5*
Oc1ccccc1C=NNC(=S)NN=Cc1ccccc1O	3689	-7.1	0.2	-6.8	-2.1	44.7*
CC[C@@]1(C(=O)OC)N[C@H](CN(C)C(=O)c2ccccc2)[C@@H]2C(=O)N(Cc3ccccc3)C(=O)[C@@H]21	3701	-9.3	-0.4	-3.9	0.0	0.0
COc1cc(OC)cc(-c2c(-c3ccc(F)cc3)c3cc(-c4ccc(OC)nc4)ccc3n2C)c1	3758	-0.1	-0.2	-1.4	5.3	4.5
CC(Sc1nnc(-c2cccs2)n1-c1ccccc1)C(=O)NCc1ccco1 (stereo not drawn)	2788	0.8	0.2	11.5	3.5	-8.5
CCN(C(=O)Cn1c(=O)oc2ccccc21)c1cccc(C(F)(F)F)c1	3017	-1.4	-0.6	-5.6	-7.8	-3.0
C/C(=N\NC(=O)c1cc(-c2cccnc2)nc2ccccc12)c1ccc(O)cc1O	7322	-11.9	-3.8	-23.8	-0.7	34.9*
Cc1cccn2c(=O)c(/C=C(\C#N)C(=O)NC3CCS(=O)(=O)C3)c(N3CC(C)OC(C)C3)nc12 (stereo not drawn)	5918	8.1	0.3	-2.8	119.6*	7.1
CCCCn1nc2cc(C(=O)NCCc3ccc(C)cc3)ccc2c1OCC	3863	-3.7	-0.3	1.5	22.3	1.3
Cc1nn(-c2ccccc2)c(C)c1NC(=O)COC(=O)c1ccccc1OC(F)F	4113	-1.4	1.1	-3.7	2.3	9.6
Cc1cc(NC(=O)c2sc(Nc3cccc(C(F)(F)F)c3)nc2N)no1	7048	-3.3	-2.3	-4.7	-1.0	33.4*
CCOC(=O)c1cn2nc(Oc3cccc(C(F)(F)F)c3)ccc2n1	.	.	.	.	66.0*	5.4
Cc1cc(=O)oc2c3c(cc(OCC(=O)NCc4ccccc4)c12)OC(C)(C)CC3	5438	-0.9	-0.3	5.6	150.2*	27.4
CCOC(=O)N1CCC(NC(=O)C2CCCN2C(=O)OCc2ccccc2)CC1 (stereo not drawn)	3699	1.8	-0.2	-4.3	8.8	5.2
CC(C)N(C(=O)CSc1nnc(-c2cc3ccccc3cc2O)n1Cc1ccco1)C(C)C	20006*	0.9	?	-0.8	-0.5	6.8
Cc1cc2c(cc1C)C(=O)NC(C)(C)C2	11854	-1.8	-1.6	-2.7	1.2	10.0
O=C(COC(=O)CCC1CCCC1)Nc1ccc(Cl)cn1	17161*	-0.7	-1.1	-1.1	0.2	7.6
Cc1ccc(CNc2oc(-c3ccco3)nc2S(=O)(=O)c2ccccc2)cc1	4056	-2.7	0.1	-0.9	-2.2	-3.1
Cc1onc(-c2ccccc2Cl)c1C(=O)Nc1ccc(-n2nncc2C(C)(C)C)cc1	9741	2.4	0.7	3.6	-2.6	-2.1
O=C(Nc1ccccc1Cl)C1CC(=O)N(c2ccccc2)C1 (stereo not drawn)	5301	-4.4	0.2	-10.2	1.2	7.4
O=C1CCC([N+](=O)[O-])C(c2cccc([N+](=O)[O-])c2)N1 (stereo not drawn)	4843	0.5	-0.2	-2.3	-2.3	-11.0
CCc1cc(=O)oc2c(CN3CCCC3)c(O)c(Cl)cc12	4108	-5.5	0.7	10.1	+	25.9
